# In the supplement of paper PMC6763611:
# System: Plasmodium falciparum NF54
# Assay: growth inhibition relative to untreated control; higher = more inhibition
# Settings: 72 h
# How it was run: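 Two media were used: minimal RPMI, and minimal RPMI carrying the chorismate end-products folate, pABA, pHBA, tyrosine, phenylalanine and tryptophan at 2.2 μM, 7.3 μM, 7.3 μM, 111 μM and 90 μM for the first five. In these media, P. falciparum NF54 ring stages (1% hematocrit, 1% parasitemia, 100 μL/well) were exposed in dark 96-well half-area plates to a single 5 μM or 1 μM test-compound dose for 72 h at 37 °C. Growth inhibition was then assessed with SYBR Green against untreated wells, subtracting background from uninfected erythrocytes.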
# [1] = 1 µM, MM + chorismate end-products (CM screening medium)
# [2] = 5 µM, MM + chorismate end-products (CM screening medium)
SMILES,growth inhibition [1],"growth inhibition (1 µM, minimal medium (MM))",growth inhibition [2],"growth inhibition (5 µM, minimal medium (MM))"
COc1ccc(-c2cc(NC(=O)c3ccc(F)cc3Cl)ccc2OC)cc1,8.71%,13.2%,< 0%,< 0%
Nc1nc2cc(-c3cncc(Oc4ccc(F)cc4)c3)ccc2[nH]1,76.1%,67.8%,94.9%,95.6%
COC(=O)c1ccc(F)cc1NS(=O)(=O)c1cccc(-c2cnn(Cc3ccccc3)c2)c1,33.2%,37.7%,9.57%,< 0%
NS(=O)(=O)c1cccc(-c2ccc3ncc(N4CCOCC4)nc3c2)c1,47%,71%,> 100%,88.7%
CC(C)C(Oc1cccc2ccccc12)C(=O)O (stereo not drawn),17.4%,13.6%,< 0%,0.0991%
O=C(NCc1ccco1)N1CCN(Cc2ccc(Cl)s2)CC1,12.8%,2.55%,21%,5.16%
Cc1cc(Nc2ccc(C(F)(F)F)cc2)n2ccnc2n1,97.2%,94.6%,97.3%,94.4%
CCCn1c(NC(=O)c2ccc3ccccc3n2)nc2ccccc21,38.2%,20.1%,86.1%,85%
O=C(Nc1ccc(N2CCNCC2)nc1)c1oc(-c2ccccc2)nc1C(F)(F)F,91.7%,> 100%,96.6%,89.9%
CS(=O)(=O)c1ccc(C(=O)N(CC2CCCO2)c2nc3ccccc3s2)cc1[N+](=O)[O-] (stereo not drawn),< 0%,31.2%,72.3%,55.5%
CNCCC(Oc1ccc(C(F)(F)F)cc1)c1ccccc1 (stereo not drawn),10.2%,< 0%,< 0%,2.19%
NCCCC(N)(C(=O)O)C(F)F (stereo not drawn),14%,< 0%,< 0%,< 0%
O=C(C1CCN(c2nnnn2-c2ccccc2)CC1)N1CCc2ccccc2C1,43.4%,33%,< 0%,< 0%
CCCCS(=O)(=O)Nc1ccc2cnn(C)c2c1,3.73%,< 0%,13.4%,1.13%
CC(=O)N(CCN(C(=O)c1ccc(F)cc1)c1ccccc1)c1ccccc1,< 0%,< 0%,20.2%,< 0%
c1cc(C2=NCCN2)cc(-c2cc(-c3ccc(C4=NCCN4)cc3)no2)c1,81.6%,81.6%,97.8%,89.7%
COc1cccn2c(C(=O)N3CCCCC3)c(C(F)(F)F)nc12,12.4%,15.1%,< 0%,< 0%
Cc1cc(NCCc2ccccc2)nc(NC(=N)Nc2ccc(Cl)cc2)n1,97.8%,97.7%,86.2%,93.7%
CCOc1ccc2cc(-c3nn(C(C)(C)C)c(N)c3C(N)=O)cnc2c1,11%,18.1%,3.3%,< 0%
CC1=NN(c2nc3ccccc3s2)C(=O)C1Cc1cccc2ccccc12 (stereo not drawn),< 0%,0.985%,< 0%,< 0%
O[C@@H](c1cc(C(F)(F)F)nc2c(C(F)(F)F)cccc12)[C@H]1CCCCN1,94.5%,94.9%,91.5%,85.5%
CCOC(=O)c1cc(-c2csc(Nc3c(C)cc(C)cc3C)n2)on1,12.2%,20.5%,34.3%,< 0%
COc1ccc(-c2cnc3cnc(-c4cccc(OC(C)C)c4)cn23)cc1,36.4%,34.1%,< 0%,8.04%
Cc1ccc2[nH]c(C3CCCNC3)c(-c3ccncc3)c2c1 (stereo not drawn),97.7%,97.5%,> 100%,97.4%

SMILES,growth inhibition [1],"growth inhibition (1 µM, minimal medium (MM))",growth inhibition [2],"growth inhibition (5 µM, minimal medium (MM))"
Clc1ccc(Cl)c(CO[C@H]2CCCC[C@@H]2n2ccnc2)c1,< 0%,< 0%,67.1%,9.72%
CC(C)n1ncc2c(C(=O)NCC(c3cccs3)N3CCOCC3)cc(-c3ccccc3)nc21 (stereo not drawn),10%,9.61%,42.4%,14.2%
O=C(Nc1cccnc1)c1c(O)c2cccc3c2n(c1=O)CC3,6.17%,21.1%,4.63%,< 0%
OCCc1ccc(Nc2nccc(-c3nnc4ccccn34)n2)cc1,82.3%,80.1%,65.5%,52.1%
OCc1ccc(-c2cncc(Nc3cccc(Cl)c3)c2)cc1,78.7%,> 100%,83.2%,85%
O=C(NC1CC1)c1ccc(N2CCC(Cc3ccccc3)CC2)nc1,95.5%,91.8%,95.7%,92.1%
Cc1nnc(NC(=O)c2cn(-c3ccccc3)nc2-c2ccccc2C)o1,89.2%,87.7%,83.6%,83.6%
CC(C)(C)[C@H]1CC[C@H](CC2=C(O)C(=O)c3ccccc3C2=O)CC1,97.5%,95.2%,94.8%,93.4%
CC(C)(C)c1cc(C(=O)N2CCN(c3nccnc3C#N)CC2)n(Cc2ccccc2)n1,73.4%,> 100%,92.9%,92%
COc1ccc(C2=NN(C3CCCCCC3)C(=O)C2(C)C)cc1OCCCCOc1ccc(-c2nn[nH]n2)cc1,36.5%,34.6%,47.2%,46.8%
O=C(c1ccco1)N(CCCn1ccnc1)c1nc2c(Cl)cccc2s1,13.2%,22.3%,> 100%,92.8%
COC(=O)c1c(NC(=O)c2cc3ccccc3oc2=O)sc2c1CCN(Cc1ccccc1)C2,< 0%,8.51%,5.7%,1.3%
CC(=O)OCC1OC([S-])C(OC(C)=O)C(OC(C)=O)C1OC(C)=O.CCP(CC)CC.[Au+] (stereo not drawn),84.8%,71.6%,87.8%,91.7%
CC(C)n1nc(-c2cc3c(Cl)cccc3[nH]2)c2c(N)ncnc21,50.4%,16%,57.9%,15.9%
COc1ccc(-c2cnc3ccc(NCc4ccc(S(N)(=O)=O)cc4)nn23)cn1,73.3%,77.2%,95.9%,92.1%
c1ccc(-c2nc(NC3CCCCC3)cc(C3CC3)n2)nc1,80.6%,56.8%,94.6%,93.6%
C[C@]1(O)C[C@@H](c2nc(-c3ccc4ccc(-c5ccccc5)nc4c3)c3c(N)nccn32)C1,35%,34.1%,53.2%,43.8%
CCOc1ccccc1C(=O)Nc1cccc(-c2nc3ncccn3c2C)c1,75.8%,76.7%,95.8%,85.4%
C[C@H]1c2cccc(O)c2C(=O)C2=C(O)[C@]3(O)C(=O)C(C(N)=O)=C(O)[C@@H](N(C)C)[C@@H]3[C@@H](O)[C@@H]21,50.6%,50.7%,41%,< 0%
Cc1ccc2[nH]c3c(NCCN(C)C)ncnc3c2c1,97.6%,96.5%,98.1%,95.7%
COc1ccc2nc(C)cc(OCC(=O)Nc3ccccc3OC)c2c1,11.7%,< 0%,< 0%,27.5%
c1ccc(Oc2ccc(-c3cc(C4CCOCC4)[nH]n3)cc2)cc1,1.03%,< 0%,< 0%,< 0%
Cc1ccccc1C(=O)N1N=C(Nc2ccccc2)SC1(C)C,49.8%,9.58%,< 0%,5.01%
CCOC(=O)NC(=O)c1ccsc1NC(=O)c1nc2ccccc2s1,36.1%,< 0%,< 0%,< 0%

SMILES,growth inhibition [1],"growth inhibition (1 µM, minimal medium (MM))",growth inhibition [2],"growth inhibition (5 µM, minimal medium (MM))"
COc1ccc(C2=NN(C3CCCCCC3)C(=O)[C@@H]3CC=CC[C@H]23)cc1OCCCCOc1ccc(-c2nnn[nH]2)cc1,19%,16.4%,44.9%,48.6%
Cc1cccc(NC(=O)c2cc(S(=O)(=O)N(C)c3ccc(F)cc3)ccc2Cl)n1,86.6%,82.9%,87.9%,91.5%
CCOc1ccccc1NC(C)C(=O)Nc1cc(C(F)(F)F)ccc1N1CCOCC1 (stereo not drawn),76%,64.5%,91.6%,96.1%
O=C(Nc1ccc(F)c(-c2nc3cc(-c4ccccc4)cnc3[nH]2)c1)N1CCCC1,17.5%,25.6%,3.27%,< 0%
CCOc1ccc(OCC(=O)Nc2cc(C)cc(C)c2)cc1,24.6%,< 0%,32.1%,< 0%
CCCn1c(CNc2ccccc2O)nc2ccccc21,11.5%,22.8%,12.5%,< 0%
CCn1cnc2c(Nc3cc(F)cc(F)c3)nc(C#N)nc21,36.4%,< 0%,40.3%,< 0%
O=C(Nc1ccccc1-c1nc2c(C(=O)O)cccc2o1)c1ccccc1,< 0%,0.353%,< 0%,< 0%
COc1cccc(-n2nnnc2S(=O)(=O)Cc2ccccc2)c1,13.8%,3.94%,65.6%,< 0%
c1ccc(Oc2ccc(-c3cc(CN4CCOCC4)[nH]n3)cc2)cc1,0.894%,< 0%,< 0%,11.1%
Cc1ccc2nc(C)c(-c3ccn(Cc4ccccc4)n3)n2c1,43%,33.9%,36.8%,< 0%
O=C(N[C@H](Cc1ccccc1)C(=O)Nc1ccccc1N1CCOCC1)c1cccs1,6.47%,2.12%,47.7%,27.5%
O=[N+]([O-])c1cn2c(n1)OC[C@@H](OCc1ccc(OC(F)(F)F)cc1)C2,36.9%,2.72%,< 0%,< 0%
Cc1ccc(NC(=O)c2nc[nH]c2C(=O)Nc2nc3ccccc3[nH]2)c(C)c1,31%,49.8%,26.8%,80.9%
Cc1cc(C(=O)Nc2cnn(Cc3ccc(Cl)cc3Cl)c2)no1,80.3%,72.9%,88.6%,87.4%
Cc1nn2c(=O)c3c([nH]c2c1-c1ccc(Cl)cc1)CCCC3,< 0%,22.1%,7.72%,16.2%
CC(C)=CCC/C(C)=C/CNCCNC1C2CC3CC(C2)CC1C3 (stereo not drawn),88.5%,92.6%,> 100%,91.3%
CCCCCCCCCCCCCCCCOP(=O)([O-])OCC[N+](C)(C)C,35.9%,19%,3.26%,8.75%
OC[C@H]1O[C@@H](n2c3ccc(Cl)cc3c3c(-c4cc5ccccc5o4)ncnc32)C(O)[C@H]1O (stereo partly drawn),1.89%,13.6%,63.8%,30%
CS(=O)(=O)N1CCC(Cn2nc(Cc3cccc4ccccc34)c3c(N)ncnc32)CC1,41.5%,< 0%,42.7%,17.6%
CN1CCCN(C(c2ccccc2)c2ccc(Cl)cc2)CC1 (stereo not drawn),< 0%,< 0%,33.8%,17.6%
Cc1cc(NCC(C)C)c2[nH]nc(-c3ccccc3)c2n1,89.6%,94.3%,99.7%,87.9%
Cc1cc(C)n(-c2ccc(NC(=O)C3CCN(Cc4cnc(C)s4)CC3)cc2)n1,31%,27.5%,43.6%,10.6%
CS(=O)(=O)Cc1nc2ccccc2oc1=O,< 0%,< 0%,< 0%,< 0%
